Source: PubChem BioAssay (Broad Institute)
This excerpt belongs to a sample that is enriched for hits.
IDE exosite FP – exo-site inhibitors of human insulin-degrading enzyme | P14735 | purified IDE, FL-6b probe fluorescence polarization; active compounds read low | z-score at 20 µM | 17,000 tested, 6.3% active;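 active = z-score of -3 or lower, meaning strong loss of probe binding signal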;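 note: His-tagged human IDE residues 42-1019 made in E. coli with 30 nM FL-6b probe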
Starred values were filed as active, the others as inactive.

For N#C[C@@H]1[C@H](c2ccccc2-c2cccc(F)c2)[C@H](CO)N1C(=O)NC1CCCCC1 the results were IDE exosite FP -0.91.
For O=C(C1CCC1)N1CC(=O)N2[C@@H](CO)[C@H](c3ccc(C#CCc4ccccc4)cc3)[C@@H]2C1 the results were IDE exosite FP -0.22.
CCCNC(=O)N1[C@@H](CO)[C@@H](c2ccccc2)C12CN(CCC(F)(F)F)C2 was read as IDE exosite FP -0.48.
Screening COc1ccc(-c2ccc(C3[C@H]4CNC[C@@H]3N4CC3CCOCC3)cc2)cc1 (some centres not stated) returned IDE exosite FP 2.1.
Screening COc1cccc(C#Cc2ccc([C@@H]3[C@H](CO)N4C(=O)CN(C(=O)c5ccncc5)C[C@@H]34)cc2)c1 returned IDE exosite FP -5.1*.
Screening COc1ccccc1C#Cc1ccc([C@H]2[C@@H](C#N)N(C(=O)C3CCC3)[C@@H]2CO)cc1 returned IDE exosite FP -7.8*.
`CCCC#Cc1ccc([C@H]2[C@@H](CO)N3C(=O)CN(C(=O)NCCC)C[C@@H]23)cc1` gave IDE exosite FP 3.6.
COc1ccc(CN(C)C[C@H]2OCCCC[C@@H](C)Oc3ccc(NC(=O)C4CCCCC4)cc3C(=O)N([C@@H](C)CO)C[C@@H]2C)cc1 was read as IDE exosite FP 1.1.
Screening CN1C(=O)c2cc(NS(=O)(=O)c3ccccc3F)ccc2OC[C@H]2O[C@@H](CC(=O)NC3Cc4ccccc4C3)CC[C@@H]21 returned IDE exosite FP -0.56.
`Cc1cccc(-c2ccc([C@@H]3[C@@H](CO)N4CCCCN(S(=O)(=O)c5cccs5)C[C@@H]34)cc2)c1` gave IDE exosite FP -3.8*.
For COc1cccc(C#Cc2ccc([C@H]3[C@H](C#N)N(C(=O)C4CC4)[C@H]3CO)cc2)c1 the results were IDE exosite FP -1.9.
For OC[C@H]1[C@@H](c2ccc(C#CC3CCCC3)cc2)[C@@H]2CN(CCC(F)(F)F)CCCCN12 the results were IDE exosite FP 3.8.
Screening CCCC(=O)N1CC2(C1)CN(Cc1cccnc1)[C@H](CO)c1[nH]c3cc(OC)ccc3c12 returned IDE exosite FP -3.1*.
`COCC#Cc1ccc([C@H]2[C@H]3CN(C(=O)C4CCOCC4)CC(=O)N3[C@H]2CO)cc1` gave IDE exosite FP 0.44.
For COc1ccc2c3c(n(C)c2c1)[C@H](CO)N(Cc1ccc(Cl)cc1)CC31CN(C(=O)NC(C)C)C1 the results were IDE exosite FP 0.86.
Screening CS(=O)(=O)N1CC(=O)N2[C@H](C1)[C@H](c1ccc(C#Cc3cccc(F)c3)cc1)[C@@H]2CO returned IDE exosite FP -8.4*.
CC(C)C#Cc1ccc([C@@H]2[C@@H](CO)N3C(=O)CN(C(=O)c4ccccn4)C[C@@H]23)cc1 was read as IDE exosite FP 0.71.
`COc1ccc(-c2ccc([C@@H]3[C@@H](CO)N4CCCCN(CC5CCOCC5)C[C@H]34)cc2)cc1` gave IDE exosite FP 3.8.
For COc1cccc(-c2ccc([C@@H]3[C@@H](CO)N4CCCCN(S(=O)(=O)c5cccs5)C[C@H]34)cc2)c1 the results were IDE exosite FP 0.67.
Screening N#C[C@@H]1[C@@H](c2ccc(C3=CCCCC3)cc2)[C@@H](CO)N1C(=O)Cc1ccncc1 returned IDE exosite FP 3.5.
For OC[C@@H]1[C@@H](c2ccc(-c3ccccc3)cc2)[C@@H]2CN(CCC(F)(F)F)CCCCN12 the results were IDE exosite FP 0.77.
Screening CN(C)CC(=O)N1[C@H](C#N)[C@@H](c2ccc(-c3ccccc3F)cc2)[C@H]1CO returned IDE exosite FP 0.21.
Cc1ccc(S(=O)(=O)N[C@H]2C=C[C@H](CC(=O)NCc3ccc(Cl)c(Cl)c3)O[C@@H]2CO)cc1 was read as IDE exosite FP 0.99.
Screening COc1cccc(-c2ccc([C@@H]3[C@H]4CN(Cc5cncnc5)CCCCN4[C@H]3CO)cc2)c1 returned IDE exosite FP -3.9*.
For COc1ccc2c3c([nH]c2c1)[C@@H](CO)N(C(=O)NC(C)C)CC31CCN(C(=O)C2CCCCC2)CC1 the results were IDE exosite FP 1.3.
CN1C(=O)c2cc(NC(=O)Nc3ccc(Cl)cc3)ccc2OC[C@H]2O[C@@H](CC(=O)NCCN3CCCCC3)CC[C@H]21 was read as IDE exosite FP 0.06.
Screening C/C=C/c1ccc([C@H]2[C@H](CO)N(C(=O)CC)[C@H]2CN(C)S(C)(=O)=O)cc1 returned IDE exosite FP 3.2.
Screening O=C(Nc1ccccc1F)N1CCCCN2[C@H](C1)[C@H](c1ccc(/C=C/c3ccccc3)cc1)[C@@H]2CO returned IDE exosite FP -0.83.
`CC(=O)N1[C@H](CO)[C@H](c2ccccc2)[C@H]1CNC(=O)c1ccncc1` gave IDE exosite FP 3.
Screening C[C@@H]1CC=CC[C@@H](c2ccccc2)NC(=O)[C@@H](C)N(C)C(=O)c2ccccc2O1 (mixture of isomers) returned IDE exosite FP 0.33.
Screening COc1ccccc1NC(=O)N1CC(=O)N2[C@H](CO)[C@@H](c3ccc(C#Cc4ccc(F)cc4)cc3)[C@@H]2C1 returned IDE exosite FP 1.5.
Screening CS(=O)(=O)N1CC(=O)N2[C@H](C1)[C@H](c1ccc(C#CCc3ccccc3)cc1)[C@@H]2CO returned IDE exosite FP -3.4*.
For N#C[C@H]1[C@H](c2ccc(C#Cc3ccccc3F)cc2)[C@H](CO)N1C(=O)C1CCC1 the results were IDE exosite FP 2.2.
Cc1ccc(-c2ccc([C@@H]3[C@H](CO)N4CCCCN(C(=O)c5ccncc5)C[C@@H]34)cc2)cc1 was read as IDE exosite FP -1.2.
For O=C(c1cccc(F)c1)N1CC(=O)N2[C@H](C1)[C@H](c1ccc(-c3cccnc3)cc1)[C@@H]2CO the results were IDE exosite FP 2.2.
COc1ccccc1S(=O)(=O)N1CC[C@@H]2[C@H]1c1cc(-c3cccc(C#N)c3)ccc1N(C)[C@H]2CO was read as IDE exosite FP 2.2.
CCCC#Cc1ccc([C@H]2[C@@H](CO)N3C(=O)CN(C(=O)NC4CCCC4)C[C@@H]23)cc1 was read as IDE exosite FP 0.095.
`CO[C@@H](CN(C)C(=O)Nc1ccc(Cl)cc1)[C@@H](C)CN(Cc1ccccc1Cl)[C@H](C)CO` gave IDE exosite FP 1.5.
For CN(C)C(=O)c1ccc(-c2ccccc2[C@@H]2[C@@H](CO)N(C(=O)C3CCCCC3)[C@H]2C#N)cc1 the results were IDE exosite FP 0.84.
For Cc1ccc(-c2ccc([C@H]3[C@@H](CO)N4C(=O)CN(C(=O)CN5CCOCC5)C[C@@H]34)cc2)cc1 the results were IDE exosite FP -0.81.
For CCC(=O)N1CCCCN2[C@@H](CO)[C@@H](c3ccc(/C=C/c4ccccc4)cc3)[C@@H]2C1 the results were IDE exosite FP -1.4.
For CCS(=O)(=O)N1CCCCN2[C@H](CO)[C@H](c3ccc(-c4ccccc4F)cc3)[C@H]2C1 the results were IDE exosite FP -2.2.
For CS(=O)(=O)N1[C@H](C#N)[C@H](c2ccc(-c3ccccc3F)cc2)[C@H]1CO the results were IDE exosite FP -1.7.
Screening Cc1ccccc1-c1ccc([C@@H]2[C@@H](CO)N3CCCCN(CC4CC4)C[C@H]23)cc1 returned IDE exosite FP -6.8*.
For C[C@@H]1CN([C@H](C)CO)C(=O)c2ccccc2-c2ccccc2CO[C@@H]1CN(C)C(=O)CCC(F)(F)F the results were IDE exosite FP -0.0079.
`CCS(=O)(=O)N1CC(=O)N2[C@H](CO)[C@H](c3ccc(-c4ccccc4)cc3)[C@@H]2C1` gave IDE exosite FP 1.6.
